G9a inh = inhibitors of human histone lysine methyltransferase G9a; Q96KQ7; G9a H3K9 monomethylation, AlphaScreen, 2 h; Potency, µM (top dose mostly 102 µM), for inactives: at the highest dose activity, negative = inhibition, most hits filed as inhibitors; 8.8% of 350,000 active; also: potency is read from the fitted curve at half-maximal effect; % is scaled to controls: 0 for no effect and ±100 for the full control effect; nearly all actives have a fitted effect of over 75% in size
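AlphaScreen detection with an anti-monomethyl H3K9 antibody quantified product after a 2 h room-temperature reaction containing 500 nM biotinylated H3K9 peptide, 20 µM SAM and 20 nM enzyme, which had been preincubated 15 min with compound.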
PLK1 PBD inh = PLK1 (human) polo-box domain binding inhibition; Potency, µM, without a hit: max response, negative = inhibition, actives largely listed as inhibitors; Plk1 PBD binding of FITC phosphopeptide, fluorescence polarization; P53350; 2.8% of 360,000 active; also: potency is read from the fitted curve at half-maximal effect; series mostly up to about 57 µM; % is scaled to controls: 0 for no effect and ±100 for the full control effect; nearly all actives have a fitted effect of over 65% in size
JMJD2A Tudor = JMJD2A Tudor domain (human) inhibition; O75164; AlphaScreen JMJD2A-Tudor / H3K4me3 peptide binding; Potency, µM (series often up to 114 µM), for the others: at the top dose activity change, negative = inhibition, usual class: inhibitors; 4.4% of 390,000 active; also: potency is read from the fitted curve at half-maximal effect; % is scaled to controls: 0 for no effect and ±100 for the full control effect; nearly all actives have a fitted effect of over 50% in size
BAZ2B block = BAZ2B (human) inhibition; Q9UIF8; AlphaScreen BAZ2B-H3K14Ac peptide displacement; Potency, µM (highest dose often 114 µM), for inactives: top-dose activity change, negative = inhibition, usual class: inhibitors; 4.4% of 360,000 active; AID 504333; also: potency is read from the fitted curve at half-maximal effect; % is scaled to controls: 0 for no effect and ±100 for the full control effect; nearly all actives have a fitted effect of over 60% in size
Target sequence (Q9UIF8 whole entry, looked up): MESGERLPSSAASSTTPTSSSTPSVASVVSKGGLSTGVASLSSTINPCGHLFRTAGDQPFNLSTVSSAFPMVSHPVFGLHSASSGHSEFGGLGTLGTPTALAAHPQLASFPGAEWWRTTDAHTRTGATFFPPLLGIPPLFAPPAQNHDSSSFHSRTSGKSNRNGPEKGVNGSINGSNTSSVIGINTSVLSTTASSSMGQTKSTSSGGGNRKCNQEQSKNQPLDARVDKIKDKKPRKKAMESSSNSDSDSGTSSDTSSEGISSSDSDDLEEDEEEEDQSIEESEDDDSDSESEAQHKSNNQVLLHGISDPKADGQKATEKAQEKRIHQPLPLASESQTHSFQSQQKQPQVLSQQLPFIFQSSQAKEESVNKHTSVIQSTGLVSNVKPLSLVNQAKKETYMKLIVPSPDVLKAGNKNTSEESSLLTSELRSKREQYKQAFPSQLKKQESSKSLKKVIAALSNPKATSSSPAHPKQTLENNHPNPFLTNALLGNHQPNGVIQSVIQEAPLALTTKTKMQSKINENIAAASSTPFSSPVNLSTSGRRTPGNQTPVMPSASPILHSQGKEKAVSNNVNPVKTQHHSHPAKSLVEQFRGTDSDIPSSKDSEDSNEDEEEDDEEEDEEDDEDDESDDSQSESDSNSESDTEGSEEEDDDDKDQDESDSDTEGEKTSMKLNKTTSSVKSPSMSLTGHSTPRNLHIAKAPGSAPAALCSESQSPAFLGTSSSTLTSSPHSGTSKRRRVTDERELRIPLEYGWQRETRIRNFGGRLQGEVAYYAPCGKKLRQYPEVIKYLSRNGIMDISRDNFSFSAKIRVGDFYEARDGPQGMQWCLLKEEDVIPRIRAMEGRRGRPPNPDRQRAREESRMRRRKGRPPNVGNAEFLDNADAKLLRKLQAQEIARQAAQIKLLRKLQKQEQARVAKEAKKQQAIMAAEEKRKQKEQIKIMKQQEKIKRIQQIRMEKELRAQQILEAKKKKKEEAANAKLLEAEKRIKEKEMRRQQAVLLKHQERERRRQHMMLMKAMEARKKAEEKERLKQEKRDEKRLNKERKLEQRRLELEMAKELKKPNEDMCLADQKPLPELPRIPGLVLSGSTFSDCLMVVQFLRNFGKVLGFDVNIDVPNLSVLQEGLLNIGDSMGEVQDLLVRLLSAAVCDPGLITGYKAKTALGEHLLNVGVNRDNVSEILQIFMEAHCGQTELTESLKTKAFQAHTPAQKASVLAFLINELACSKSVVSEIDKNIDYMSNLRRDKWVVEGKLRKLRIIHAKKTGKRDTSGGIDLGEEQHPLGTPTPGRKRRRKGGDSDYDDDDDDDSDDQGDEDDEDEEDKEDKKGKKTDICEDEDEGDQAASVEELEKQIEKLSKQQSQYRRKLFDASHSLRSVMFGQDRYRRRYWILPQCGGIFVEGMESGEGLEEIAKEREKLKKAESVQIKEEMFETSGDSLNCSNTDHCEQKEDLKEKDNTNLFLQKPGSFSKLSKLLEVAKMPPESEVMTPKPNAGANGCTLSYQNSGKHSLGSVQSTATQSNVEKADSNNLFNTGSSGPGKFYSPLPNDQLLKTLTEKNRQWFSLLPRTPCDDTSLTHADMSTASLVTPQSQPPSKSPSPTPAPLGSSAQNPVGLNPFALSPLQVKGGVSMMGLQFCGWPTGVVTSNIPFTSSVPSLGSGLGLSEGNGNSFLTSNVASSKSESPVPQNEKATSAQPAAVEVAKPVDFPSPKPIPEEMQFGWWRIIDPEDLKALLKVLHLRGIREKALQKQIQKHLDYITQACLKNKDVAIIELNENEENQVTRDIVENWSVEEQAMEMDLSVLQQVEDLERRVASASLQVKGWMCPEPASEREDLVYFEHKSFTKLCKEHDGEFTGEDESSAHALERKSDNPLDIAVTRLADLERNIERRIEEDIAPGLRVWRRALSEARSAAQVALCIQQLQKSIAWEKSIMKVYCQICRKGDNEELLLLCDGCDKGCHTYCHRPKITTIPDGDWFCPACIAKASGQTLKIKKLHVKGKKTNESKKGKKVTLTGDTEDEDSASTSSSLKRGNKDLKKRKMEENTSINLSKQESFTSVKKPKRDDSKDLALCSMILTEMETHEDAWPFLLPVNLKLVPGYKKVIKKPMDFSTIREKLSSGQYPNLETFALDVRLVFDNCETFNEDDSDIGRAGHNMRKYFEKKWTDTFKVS
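BAZ2B 50 nM plus b-H3(5-23)K14Ac 50 nM, PBS pH 7.4/0.01% Tween-20, 30 min RT; compound added (max 110 uM), 30 min RT; streptavidin donor/Ni-chelate acceptor beads 10 ug/mL final, 20 min dark; AlphaScreen read.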
PI5P4Ka inh = inhibitors of human PI5P4K alpha. P48426. PI5P4Kalpha enzyme, ADP-Glo luminescence, 60 min; hits give low values. max response, %. 1.2% of 330,000 active; active = max response of -50% or lower; inconclusive = between -30% and -50%; inactive = -30% or higher; also: value at the top dose of about 77 µM; % is scaled to controls: 0 for no effect and ±100 for the full control effect
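Reactions run in 0.038 M HEPES pH 7.4, 0.28 mM EGTA, 0.1% CHAPS and 5% DMSO, with PI5P4Kalpha, substrate, compound and 5 microM ATP final, one hour at room temperature. Readout is ADP-Glo luminescence.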
HP1b chromo inh = blocks HP1-beta chromodomain binding to methylated histone tails | P83916 | AlphaScreen HP1-beta / biotin-H3K9me3 peptide binding | Potency, µM (highest dose often 114 µM), without a hit: at the top dose activity change, negative = inhibition, most hits filed as inhibitors | 0.56% of 390,000 active; also: potency is read from the fitted curve at half-maximal effect; nearly all actives have a fitted effect of over 70% in size
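AlphaScreen: HP1-beta (50 nM) preformed 30 min with biotin-H3(1-18)K9me3 peptide (50 nM) in PBS pH 7.4, 0.01% Tween-20. Compound added for 30 min at RT, then streptavidin donor/nickel chelate acceptor beads (10 ug/mL) for 30 min.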
* marks the source's active call; other numbers are inactive results; ? = inconclusive; · = not tested or not shown; [ ] = another dose, or the depositor's remark. Compounds with a hit are over-represented: about 12% of the library has one in this group of screens. Unless noted, calls follow the shape of the dose curve; as a rule, active = well fitted curve in the direction sought with a large enough effect; inconclusive = small, poorly fitted or top-dose-only effect, or another doubt; inactive = no such curve, though single readings can be large; an effect the other way counts as inactive or inconclusive.

SMILES	G9a inh	PLK1 PBD inh	JMJD2A Tudor	BAZ2B block	PI5P4Ka inh	HP1b chromo inh
COCCn1c(=O)c(-c2cn(C)c3ccccc23)nc2cnc(Oc3ccc(OC)cc3)nc21	-0.8%[12.7 µM]	·	·	·	·	·
Cc1nn(C2CCS(=O)(=O)C2)c2nc(C3CC3)cc(C(=O)Nc3cccc(C#N)c3)c12 (stereo unspecified)	?	-0.3%	-6.8%	-1.3%	-3.2	35.1%
O=C(OCc1cnc(Cl)s1)c1ccccc1Cl	104.0%	-14.6%	47.0%	37.4%	-2.0	94.3%
O=C(O)C(c1ccccc1)N1C(=O)/C(=C\c2ccc(-c3ccccc3Cl)o2)SC1=S (stereo unspecified)	39.8µM*	?	20µM*	17.8µM*	?	?
CN(C)C(=O)c1ccc(-c2ccc3ncnc(NCCN4CCOCC4)c3c2)cc1	-33.8%[0.501 µM]	·	·	·	·	·
C#CCSc1nnnn1-c1ccc(OCC)cc1	50.1µM*	-0.6%	3.1%	-1.4%	-3.2	57.6%
CCN1CCN(c2cc(C)c3cc(NC(=S)N4CC(C)CC(C)C4)ccc3n2)CC1 (stereo unspecified)	35.5µM*	-6.3%	-35.2%	?	0.5	1.1%
Cc1ccc(S(=O)(=O)N2[C@@H](c3ccc(Cl)cc3)C(C(=O)O)=CC[C@H]2c2ccc(Cl)c(Cl)c2)cc1	19.8%[2.33 µM]	?	-31.5%	?	-22.4	18.2%
C#CCOCCOCCOCCNc1nc(N2CCN(C(=O)[C@H]([C@@H](C)CC)n3cc(CCCN=C(N)N)nn3)CC2)nc(N2CCN(C(=O)[C@H](Cc3ccc(O)cc3)n3cc(CCO)nn3)CC2)n1	44.7µM*	-3.5%	?	?	4.6	27.6%
C=CCN1C(=O)/C(=C/c2ccc(OC(C)=O)c(OCC)c2[N+](=O)[O-])SC1=S	6.31µM*	-18.6%	25.1µM*	11.2µM*	?	15.8µM*
CN(C)CCN1C(=O)C(O)=C(C(=O)c2cc3ccccc3o2)C1c1ccc(N(C)C)cc1 (stereo unspecified)	50.1µM*	0.5%	?	?	11.0	20.1%
COc1ccc(S(=O)(=O)N(CC(=O)NC2CC3CCC2C3)c2ccccc2OC)cc1 (stereo unspecified)	-6.4%	26.7µM*	?	-0.2%	3.7	-5.7%
CCc1ccc(C(=O)NNC(=O)[C@H](C)NC(=O)c2ccco2)cc1	·	0.7%	-12.3%	·	2.0	47.6%
Cc1ccc(Cn2c(C(=O)Nc3cccc(Cl)c3)cc3sccc32)cc1	?	·	-1.0%	-0.2%	·	56.5%
O=Cc1cc(Cl)ccc1OCCN1CCC(Cc2ccccc2)CC1	25.1µM*	-6.9%	20µM*	?	-5.0	?
Cc1cccc(N2CCN(S(=O)(=O)c3cccc4nonc34)CC2C)c1 (stereo unspecified)	35.5µM*	9.5%	?	·	8.6	-20.8%
O=C(NCCC(=O)N1CCN(S(=O)(=O)c2ccc(Cl)cc2)CC1)Nc1ccccc1	50.1µM*	-0.1%	-16.6%	7.7%	0.7	8.5%
O=C(NCc1ccco1)C1CCN(C(=O)N2CCOc3ccccc32)CC1	2.3%[59 µM]	·	-7.9%	3.4%	·	36.2%
CC1(C(=O)NCc2cccs2)CCN1C(=O)Cc1ccc(Cl)cc1Cl (stereo unspecified)	·	-5.3%	·	·	2.0	·
COc1cccc(CNC(=O)c2sc3nc4n(c(=O)c3c2C)CCC4)c1	12.9%[59 µM]	·	-17.1%	-20.4%	·	50.7%
COc1ccc(NS(=O)(=O)c2ccc(C)c(NC(=O)CNC(=O)c3ccco3)c2)cc1	-3.5%	2.9%	-11.7%	-1.6%	-1.6	9.0%
CCN1CCN(c2ccc(S(=O)(=O)N3CCOCC3)cc2NC(=O)c2ccc(F)cc2Cl)CC1	39.8µM*	4.7%	9.6%	5.7%	3.6	43.6%
COc1cc(NC(=O)CSc2ncc(S(=O)(=O)c3ccc(Br)cc3)c(=O)[nH]2)cc(OC)c1	-26.1%[59 µM]	·	?	?	·	3.2%
Cc1cc(=O)[nH]c(SCC(=O)c2ccc3c(c2)NC(=O)CO3)n1	-39.3%[59 µM]	-27.7%	-18.3%	-3.5%	-5.2	8.2%
Cc1ccc(S(=O)(=O)N2CCCC2C(=O)Nc2cc(C)on2)cc1 (stereo unspecified)	3.9%	1.0%	-15.2%	16.7%	·	33.0%
SMILES	G9a inh	PLK1 PBD inh	JMJD2A Tudor	BAZ2B block	PI5P4Ka inh	HP1b chromo inh
COc1ccccc1C(=O)N1CCN(Cc2cc(=O)oc3cc(C)ccc23)CC1	-4.9%[59 µM]	·	-8.2%	-3.8%	·	36.1%
O=C(CSc1nnc(-c2ccc(F)cc2)o1)N1CCCCC1	20.7%	-1.4%	0.0%	3.5%	-1.8	14.3%
C/C(=C\c1ccc(C)o1)C(=O)c1c(C)cc(C)[nH]c1=O	50.1µM*	-15.2%	-19.1%	·	-16.1	19.6%
Cn1/c(=N/N=C/c2ccccn2)sc2ccccc21	?	-28.3%	89.1µM*	?	-8.3	?
CC(C)[Si]1(C(C)C)OCC2OC(n3cnc4c(N)ncnc43)C(N)C2O[Si](C(C)C)(C(C)C)O1 (stereo unspecified)	·	-11.6%	-18.1%	·	-2.5	8.0%
COc1cc(C(C)=O)ccc1OCCCN1CCC(Cc2ccccc2)CC1	35.5µM*	-7.7%	?	56.2µM*	1.7	?
O=C(NNC(=S)NCc1ccccc1)c1cccnc1	28.6%	1.0%	-24.4%	9.7%	-2.3	43.1%
CC(=O)Nc1cc(Br)ccc1O	32.6%[0.501 µM]	-4.2%	-6.8%	-11.2%	-2.2	14.5%
Cc1[nH]c2ccccc2c1C1=NNC(=Nc2ccc(F)cc2)SC1	?	-18.4%	56.2µM*	?	-26.0	?
C#CCOCCOCCOCCNc1nc(N2CCN(C(=O)[C@H](C)n3cc(CCCN=C(N)N)nn3)CC2)nc(N2CCN(C(=O)[C@H](C)n3cc(CCCN=C(N)N)nn3)CC2)n1	79.4µM*	-3.3%	-21.4%	-5.5%	6.9	48.3%
O=[N+]([O-])c1ccc(-c2cn(-c3ccccc3)c(=S)[nH]2)cc1	?	-11.0%	-12.8%	5.2%	-6.1	10.4%
O=C(CCSc1nc2ccccc2o1)N1CCOCC1	14.1µM*	-7.5%	-9.1%	-7.8%	-11.1	39.6%
C=CC#CC[N+]1(CC#Cc2ccccc2)CCOCC1	?	8.1%	39.8µM*	?	-81.8*	35.5µM*
O=C(CCCN1C(=O)/C(=C/c2ccccc2)SC1=S)Nc1ccccc1O	-44.5%	-12.3%	-15.0%	-20.2%	3.6	-2.0%
Cc1ccc(C)c(OCC(=O)Nc2ccccc2C(=O)N2CCOCC2)c1	89.1µM*	-21.8%	-4.4%	-14.1%	4.2	31.0%[57 µM]
Cc1ccc(-n2c(COc3ccccc3)nnc2SCC(=O)O)cc1	·	-0.2%	·	·	-8.6	·
Cc1ccc(S(=O)(=O)N2CCN(S(C)(=O)=O)C2C)cc1 (stereo unspecified)	6.7%[59 µM]	-7.1%	-1.4%	-4.5%	-0.4	12.4%
CO[C@H]1C[C@@H]2CC[C@@H](C)[C@@](O)(O2)C(=O)C(=O)N2CCCC[C@H]2C(=O)O[C@H]([C@H](C)C[C@@H]2CC[C@@H](OC(=O)C(C)(CO)CO)[C@H](OC)C2)CC(=O)[C@H](C)/C=C(\C)[C@@H](O)[C@@H](OC)C(=O)[C@H](C)C[C@H](C)/C=C/C=C/C=C/1C	-2.8%[12.7 µM]	·	·	·	·	·
Cc1ccc2nc(-c3ccc(C)o3)c(Nc3ccccc3)n2c1	·	·	-31.3%	·	·	0.9%
CC1CCC2(CC1)NC(=O)N(CC(=O)Nc1cccc(S(=O)(=O)N3CCCCC3)c1)C2=O (stereo unspecified)	·	-18.4%	?	·	5.6	-3.0%
Cc1ccc(S(=O)(=O)NCCOC(=O)Nc2sc(=S)n(C)c2C)cc1	31.6µM*	?	-9.4%	?	·	?
O=C(CSCc1cc(=O)n2nc(C3CC3)sc2n1)Nc1ccccc1Cl	51.1%	-4.1%	-2.3%	-15.6%	-3.7	18.5%
CN(C)CCCN(C(=O)c1ccc(S(=O)(=O)N(C)C2CCCCC2)cc1)c1nc2ccc(Br)cc2s1	·	-13.7%	35.5µM*	?	0.5	-13.0%

Screening results from PubChem.
